Bioassay records: PubChem BioAssay, National Center for Advancing Translational Sciences (NCATS)
The list is not random: actives were taken first. Their share in the collection is about 7.9%.
FMDV inh: antivirals against foot and mouth disease virus; FMDV antiviral cell-based qHTS; Potency, µM (highest dose often 57.9 µM), for the others: at the top dose activity change, negative = inhibition, most hits filed as inhibitors; AID 1159524; actives 1.2% (n = 410,000); calls by dose curve; tested in HEK293T cells; also: read-out not given here; potency is read from the fitted curve at half-maximal effect; nearly all actives have a fitted effect of over 45% in size
LASV entry inh: inhibitors of Lassa virus binding or cell entry | actives 1.2% (n = 300,000) | Lassa virus pseudotype entry inhibition, cell reporter | Potency, µM (highest dose often 37.9 µM), for inactives: top-dose activity change, negative = inhibition, usual class: inhibitors; calls by dose curve; tested in HEK293 cells; also: potency is read from the fitted curve at half-maximal effect; nearly all actives have a fitted effect of over 50% in size
HCMV inh: human cytomegalovirus inhibition; HFF cells, HCMV-luciferase reporter, 72 h; stronger effect = lower value; activity change, negative = inhibition, % at 57.5 µM; actives 4.5% (n = 410,000); in the data active = activity change below about -60%; inconclusive = no clear call, values can overlap the other calls; inactive = above about -39%
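Steps: HFFs plated, 16 h 37C; compounds added; HCMV-luciferase added to MOI 1 PFU/cell; 72 h 37C; OneGlo reagent, 5 min room temperature; luminescence read, normalized to controls.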
HCV inhibitor: HCV inhibition; Huh7.5.1 HCVcc-Cre infection, luciferase reporter, 44 h; Potency, µM (highest dose often 41.8 µM), inactives show top-dose activity change, negative = inhibition, most hits filed as inhibitors; actives 3.4% (n = 340,000); active = well fitted inhibition curve with a large enough effect; inconclusive = small, poorly fitted or top-dose-only effect, or another doubt; inactive = no such curve, though single readings can be large or run the other way; also: potency is read from the fitted curve at half-maximal effect
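Seed cells (1,000/well) for 4 h; treat with compound and infect with HCVcc-Cre, moi about 0.5. Incubate 44 h, then detect luciferase activity.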
MARV entry inh: Marburg virus entry inhibition | Marburg virus pseudotyped entry inhibition, cell reporter | Potency, µM (titrated, usually from 37.8 µM), for inactives: top-dose activity change, negative = inhibition, most hits filed as inhibitors | actives 1.8% (n = 300,000); calls by dose curve; tested in HEK293 cells; also: potency is read from the fitted curve at half-maximal effect
An asterisk follows results filed as active; ? = inconclusive; · = no result given; [ ] = another dose, or the depositor's remark. % is scaled to controls: 0 for no effect and ±100 for the full control effect.

SMILES | FMDV inh | LASV entry inh | HCMV inh | HCV inhibitor | MARV entry inh
CCN(CC)c1ccc(NC(=O)CNCc2ccccc2Cl)c(C)c1 | 10% | 10µM* | -103* | -29% | -1%[46.1 µM]
CCOC(=O)c1ccc(NC(=S)N(CCCN2CCCCC2)Cc2ccco2)cc1 | -2% | -17% | ? | ? | 13µM*
Cc1ccc(-c2cc(-c3ccccc3)cc(-c3ccccc3)[n+]2-c2ccc(C(=O)O)cc2)cc1 | -16% | · | -17 | -7% | ·
Cc1ccc(NC(=S)N(CCN(C)C)Cc2cccs2)cc1 | 27% | 4%[46.1 µM] | -38 | ? | ?
CC(=O)c1cccc(NC(=O)NNC(=O)CCC(=O)Nc2ccc(C)c(C)c2)c1 | -11% | -11% | 29 | -18% | -6%[46.1 µM]
CCOC(=O)N1CCC(NC(=O)CS(=O)(=O)Cc2nc(-c3cccc(Cl)c3)oc2C)CC1 | -26% | · | -60* | ? | ·
Nc1nc(CN2CCN(c3ccccn3)CC2)nc(Nc2ccc(F)cc2)n1 | ? | ? | 11 | ? | 2.6µM*
COc1ccc(NC(=O)CN(C)CC(=O)Nc2ccc(C)c(S(=O)(=O)N3CCCCC3)c2)cc1 | -22% | · | -21 | ? | ·
O=S(=O)(Nc1ccc(-n2cnnn2)cc1)c1ccc(Cl)s1 | 35% | 22%[46.1 µM] | 14 | 9% | -14%[46.1 µM]
CCc1cc(=O)oc2c3c(cc(OCC(=O)NCc4ccco4)c12)OC(C)(C)CC3 | ? | · | · | 1.3µM* | ·
CC(=O)Nc1cc(OC(C)=O)c2nonc2c1OC(C)=O | ? | ? | -104* | ? | ?
O=C(CCl)N(CCCNC(=O)C(F)(F)F)c1ccc([N+](=O)[O-])cc1 | 20µM* | 3% | -101* | ? | -17%[46.1 µM]
CCN1CCN(CCNC(=O)CCc2c(C)c3c(C)nn(-c4ccccc4)c3n(C)c2=O)CC1 | -12% | ? | · | 16µM* | ?
Cc1cc(Sc2nc(N)ncc2[N+](=O)[O-])ncn1 | ? | -11% | -99* | ? | ?
CN1/C(=C\C=O)C(C)(C)c2ccccc21 | -10% | -24% | -29 | 6% | 5%[46.1 µM]
O=C(/C=C/c1ccccc1)OC1CC(O)C2(O)C=CO[C@@H](OC3OC(CO)C(O)C(O)C3O)C12 (stereo partly drawn) | 5% | · | · | · | ·
CC(=O)c1c(C)[nH]c(C(=O)Nc2ccc(C)c(S(=O)(=O)Nc3ccc(C)cc3C)c2)c1C | -9% | · | 0 | 25µM* | ·
O=C(/C=C/c1cccs1)NC(=S)NNC(=O)c1ccccc1O | -14% | ? | -94* | 22µM* | ?
COC(=O)c1cc(CNC(=O)c2ccccc2OC)cc(NC(=O)c2ccccc2F)c1 | 32% | · | · | · | ·
CCOC(=O)C1(CC2CC2)CCN(Cc2cc(Cl)c(O)c(OC)c2)CC1 | -28% | ? | -15 | -15% | ?
COc1ccc(N2CCN(C(=O)c3cc(NC(C)=O)c4c(c3)ncn4CCc3ccccn3)CC2)cc1 | -3% | · | · | · | ·
COCCCn1c(SCC(=O)Nc2ccc(C(=O)OC)cc2)nc2ccccc2c1=O | 22% | ? | -21 | -13% | -18%
CC(C)CO/N=C1/C[C@@H](O)[C@@H](O)[C@@H]2[C@@H]3C(=O)N(C4CCCCC4)C(=O)[C@H]3CC[C@@H]12 | · | · | · | · | -14%[14.2 µM]
COc1cc2nc(SCC(=O)NCc3ccco3)n(Cc3ccc(Cl)cc3)c(=O)c2cc1OC | 6% | ? | -69* | -5% | ?
Cc1ccc(/C(O)=C2\C(=O)C(=O)N(CCCN(C)C)C2c2ccccn2)cc1 (stereo not drawn) | · | · | · | · | -3%
SMILES | FMDV inh | LASV entry inh | HCMV inh | HCV inhibitor | MARV entry inh
Cc1nc(-c2cccc(NC(=O)COc3ccc(Cl)cc3)c2)cs1 | ? | ? | -64* | · | 13µM*
O=C(NC1CCS(=O)(=O)C1)Oc1ccc(Cl)cc1 (stereo not drawn) | -22% | 0% | -106* | 16% | 2%
CCCCCCNC(=O)CNC(=S)N(Cc1cccs1)C1CCCCC1 | 4% | · | -14 | 10µM* | ·
Cc1ccc(C)c(NC(=S)Nc2cccnc2)c1 | -10% | -3% | -1 | 5% | ?
CCN1C(=O)[C@H]2[C@H]3[C@H](O)[C@H](O)C/C(=N\OC[C@@H](O)COCc4ccco4)[C@@H]3CC[C@H]2C1=O | · | · | · | · | 34%[14.2 µM]
C[n+]1c(-c2ccccc2)cc2c(=Cc3ccc([N+](=O)[O-])cc3)c3ccccc3n21 | ? | 10µM* | -101* | ? | ?
CCCOc1ccc(C(=O)NCCN2CCOCC2)cc1 | 6% | 7% | 12 | 1% | 16%
O=C1c2ccccc2C(=O)N1CCCc1cn(C[C@H]2CC[C@@H]([C@@H]3CC[C@H](Cn4cc(CCCN5C(=O)c6ccccc6C5=O)nn4)O3)O2)nn1 | -18% | · | -13 | 9%[8.37 µM] | ·
Cc1ccc(C(=O)OCn2ncc(Cl)c(Cl)c2=O)cc1 | 16µM* | 23µM* | -102* | 2.5µM* | 15µM*
Cc1ccc(C(=O)c2c(C)oc3c2C(=O)C(=O)c2ccccc2-3)cc1 | ? | 7.1µM* | · | 7.1µM* | 7.9µM*
Cc1c(CNC2CCCCC2)c(C(=O)O)c(C)n1Cc1ccc(Cl)cc1 | -4% | 2%[46.1 µM] | -5 | · | ?
CCOc1ccc(C2=Nn3c(nnc3-c3ccc(OC)cc3)SC2)cc1 | ? | ? | 22 | ? | 5.2µM*
O=C(NCc1ccc(F)cc1F)Nc1cnccc1C(F)(F)F | -12% | · | -68* | -5% | ·
